In PubChem BioAssay AID504842 (National Center for Advancing Translational Sciences (NCATS), 2011):
The whole screen tested about 330,000 compounds, of which about 100 (0.03%) were called active. About 1% were inconclusive and are not listed. The sample as a whole holds a higher share of actives than the screen did. Values without a mark were called inactive. Calls follow the shape of the dose curve; as a rule, active = well fitted inhibition curve with a large enough effect; inconclusive = small, poorly fitted or top-dose-only effect; inactive = flat fitted curve, though single readings scatter.

test system: Chaperonin Mm-Cpn (Methanococcus maripaludis); test: Inhibitors of TCP-1 ring complex (TRiC) of Methanococcus maripaludis (MmCpn): qHTS; details: purified Mm-Cpn ATPase, ADP Transcreener TR-FRET; series mostly up to 76.9 µM; activity, negative = inhibition: at the top concentration; also: nearly all actives have a fitted effect of over 80% in size;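 as to Potency: enzyme at 25 nM with ATP substrate at 10 µM during the reaction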
From the text: The eukaryotic chaperonin TRiC (for TCP-1 ring complex) is an essential and conserved chaperone required for the folding and activation of 10-15% of the proteins encoded by the human genome. […] The TRiC complex consist of two stacked 7-9 membered rings, each containing a central cavity. Substrates are folded within the cavity in an ATP-dependent manner. TRiC is a complex of eight different, essential proteins. As each of the genes encoding the eight subunits is essential for cell viability and no protocol has been developed to over-express this enzyme to high levels. That is why several groups studying the TRiC chaperonin have turned to the archaeal homolog of TRiC, Methanococcus maripaludis (Mm-CPN), and have used this enzyme as a model system for the study of the type II chaperonin family. Small molecule inhibitors of the Mm-CPN enzyme would be extremely useful to study the mechanism of chaperonin activity. Importantly, TRiC and Mm-CPN both require ATP hydrolysis for function. Furthermore, the ATP binding sites are highly conserved among these type II chaperonins. This provides us with an easy, well tested and straightforward assay to identify inhibitors of chaperonin activity. The Mm-CPN assay was developed in 1536-well plate format using the HTRF Transcreener ADP assay kit (Cisbio, Bedford, MA). This assay applied the time resolved fluorescence resonance energy transfer (TR-FRET) principle. ATP in the presence of Mm-CPN is converted to ADP + Pi. An antibody labeled with Eu3+-Cryptate specific and bound to ADP labeled with […] (d2) competes with the unlabeled ADP generated by Mm-CPN. The resulting TR-FRET signal is inversely proportional to the concentration of ADP in the sample. In this assay a reduction in TR-FRET signal is observed with ATP turnover. NIH Chemical Genomics Center [NCGC] NIH Molecular Libraries Probe Centers Network [MLPCN] MLPCN Grant: DA030554-01A1 Assay Submitter (PI): Judith Frydman, Stanford University
Purified Mm-CPN was supplied by the laboratory of Dr. Judith Frydman. Protein samples were stored at -80C as single use aliquots. Protein was thawed in ambient temperature water bath and placed on ice once thawed. Buffer was prepared fresh day of screen. The buffer composition below was used to prepare the working solution of the Mm-CPN protein and ATP substrate. The buffer is comprised of 30 mM TRIS pH 7.4, 100mM KCl, 5mM MgCl2, and 1mM DTT. A final concentration of 25nM Mm-CPN and 10uM ATP per well were used in the screen. Instructions according to the manufacturer were followed for the ADP Transcreener kit. Used 1536 well Greiner white, medium binding (MB), solid bottom plates. Plates were read on the PerkinElmer EnVision plate reader using Excitation = 320 nm and Emission = […], 665 nm. Protocol- 1.Dispense 1.5ul per well of working [Mm-CPN] = 50nM (or 75 ng / well) 2.Spin plate at 1000 rpm for 30 seconds 3.23nl of compound transferred per well 4.Incubate at 37degC for 10 minutes 5.Dispense 1.5ul per well of working [ATP] = 20uM 6.Incubate at 37degC for 30 minutes 7.Dispense 3ul per well of Anti-ADP Cryptate / ADP-d2 mix (prepared as instructed by Cisbio) 8.Incubate at ambient for 30 minutes 9.Read using EnVision
% is scaled to controls: 0 for no effect and ±100 for the full control effect; potency is read from the fitted curve at half-maximal effect.

With CCOc1ccc(NC(=O)CN(C)C(=O)CSc2ccccc2)cc1OCC as the compound, how does the “activity, negative = inhibition” value read?
Its value is -1.05% (inactive).

How did the “activity, negative = inhibition” value turn out when Cc1cc(NC(=O)/C=C/C(=O)N(c2ccccc2C)C(C(=O)NC2CCCC2)c2ccc(F)cc2)no1 (stereo not given) was run?
Its value is 0.316% (inactive).

With CCOc1cc(/C=C(/C#N)c2ccc(Cl)cc2)cc(Cl)c1OCC(=O)O as the compound, how does the “activity, negative = inhibition” value read?
Its value is 1.28% (inactive).

FC(F)(F)c1ccc(CN2C[C@@H]3C(c4ccccc4)C4(c5ccccc5)CC3(C4)[C@H]2c2ccccc2)cc1 (stereo not given in full) was tested. Which “activity, negative = inhibition” value did it give?
Its value is -1.8% (inactive).

CCCCN(CCCC)CCC(O)c1cc2c(Cl)cc(Cl)cc2c2cc(C(F)(F)F)ccc12 (stereo not given) was tested. Which “activity, negative = inhibition” value did it give?
The value was -0.59% (inactive).

With Cn1c(=O)c2c(n(Cc3ccccc3)c1=O)NC(=O)C2CC(=O)N1CCc2ccccc2C1 (stereo not given) as the compound, how does the “activity, negative = inhibition” value read?
The value was -0.155% (inactive).

How did the “activity, negative = inhibition” value turn out when CC(C)CNC(=O)C(=O)Nc1ccc(N(C)C)cc1 was run?
Its value is -10.1% (inactive).

How did the “activity, negative = inhibition” value turn out when CC(C)(C)c1ccc(S(=O)(=O)N2CCN(C(=O)c3ccc4c(c3)C(=O)N(Cc3ccncc3)C4=O)CC2)cc1 was run?
The value was -0.64% (inactive).

With O=C(CSc1nnc(-c2ccncc2)o1)Nc1cccc(Cl)c1 as the compound, how does the “activity, negative = inhibition” value read?
The value was 2.25% (inactive).

Which “activity, negative = inhibition” value does the source give for Nc1ccn(C2CC(O)C(CO)O2)c(=O)n1 (stereo not given) here?
Its value is 1.62% (inactive).

How did the Potency turn out when O.O.O.O=S(=O)([O-])OC[C@H]1O[C@@H](O[C@]2(COS(=O)(=O)[O-])O[C@H](OS(=O)(=O)[O-])[C@@H](OS(=O)(=O)[O-])[C@@H]2OS(=O)(=O)[O-])[C@H](OS(=O)(=O)[O-])[C@@H](OS(=O)(=O)[O-])[C@@H]1OS(=O)(=O)[O-].[Al] was run?
Its Potency is “inactive”.

Which “activity, negative = inhibition” value does the source give for Cn1c(=O)n(C)c2cc(CNc3ccc(N4CCOCC4)c(C(=O)O)c3)ccc21 here?
The value was -1.23% (inactive).

CCOC(=O)Cc1csc(NC(=O)COc2ccc3c(C)cc(=O)oc3c2)n1 was tested. Which Potency did it give?
Its Potency is 44.7 µM (active).

Which “activity, negative = inhibition” value does the source give for CC(OC(=O)Cc1ccc(F)cc1)C(=O)N1CCc2ccccc21 (stereo not given) here?
The value was -0.947% (inactive).

How did the “activity, negative = inhibition” value turn out when CC(C)C(NC(=O)c1c(F)cccc1F)C(=O)NCc1ccncc1 (stereo not given) was run?
The value was -4.23% (inactive).

CCCNCc1cc(OCC)c(OCC(=O)Nc2ccccc2)cc1Br was tested. Which “activity, negative = inhibition” value did it give?
Its value is -4.4% (inactive).

With CC(=O)N(C)c1ccc(NC(=O)C(F)(F)F)cc1 as the compound, how does the “activity, negative = inhibition” value read?
Its value is 0.394% (inactive).

With CCn1cc(C(=O)NCc2ccc(OC)cc2OC)c(=O)c2ccc(C)nc21 as the compound, how does the “activity, negative = inhibition” value read?
The value was 0.0766% (inactive).

With O=S1(=O)CCC(NC(=S)SCc2ccccc2Br)C1 (stereo not given) as the compound, how does the “activity, negative = inhibition” value read?
The value was 0.837% (inactive).

How did the “activity, negative = inhibition” value turn out when O=C(CCC(=O)c1ccccc1)NCc1cccc(C(F)(F)F)c1 was run?
The value was -0.0071% (inactive).

Which “activity, negative = inhibition” value does the source give for O=C(CCc1ccccc1)Nc1ccnn1C1CCN(Cc2ccc(OCCO)cc2)CC1 here?
Its value is 1.27% (inactive).

Which “activity, negative = inhibition” value does the source give for Cn1c(N)c(C(=O)COC(=O)c2cccc(S(=O)(=O)N3CCOCC3)c2)c(=O)n(C)c1=O here?
The value was -2.55% (inactive).

Which “activity, negative = inhibition” value does the source give for Cn1c2ccc(F)cc2c2nnc(NN)nc21 here?
The value was -3.17% (inactive).

Which “activity, negative = inhibition” value does the source give for CCOC(=O)CN1C(=O)N[C@@H](c2ccc(Br)cc2)C(C(C)=O)=C1C here?
Its value is 0.237% (inactive).

For CCCOC1CCCN(C(=O)c2cc(COc3cncc(Cl)c3)on2)C1 (stereo not given), which “activity, negative = inhibition” value is on record?
Its value is 0.635% (inactive).

How did the “activity, negative = inhibition” value turn out when NC(=O)CN1CCCC1c1ccc2c(c1)OCCO2 (stereo not given) was run?
The value was 0.0789% (inactive).

Which “activity, negative = inhibition” value does the source give for CCOc1ccc(C(CCc2ccccc2)NC(=O)c2ccc(OC)c(OC)c2)cc1OCC (stereo not given) here?
The value was 0.0376% (inactive).

For CCOc1ccccc1NC(=S)NC(=O)CCc1ccccc1, which “activity, negative = inhibition” value is on record?
The value was 0.822% (inactive).

Cc1cc(S(=O)(=O)NCc2ccccn2)c(Cl)cc1Cl was tested. Which “activity, negative = inhibition” value did it give?
The value was -1.27% (inactive).

Which “activity, negative = inhibition” value does the source give for Cn1c(=O)c([N+](=O)[O-])c(Oc2ccccc2)c2ccccc21 here?
Its value is -2.22% (inactive).

Which “activity, negative = inhibition” value does the source give for Cc1cc(=O)oc2cc(OCC(=O)Nc3nnc(C4CC4)s3)ccc12 here?
The value was -0.34% (inactive).

How did the “activity, negative = inhibition” value turn out when CC1CCCCC1NC(=O)CSc1nnc(-c2ccncc2)n1CCCN(C)C (stereo not given) was run?
Its value is -2.75% (inactive).

For Cc1ccc(S(=O)(=O)N2CCCCC2)cc1NC(=O)CCNC(=O)c1ccccc1, which “activity, negative = inhibition” value is on record?
Its value is 0.79% (inactive).

For CCOC(=O)c1c(CNCc2ccccc2F)c2sc(C)cc2n1C, which “activity, negative = inhibition” value is on record?
The value was 0.937% (inactive).

Which “activity, negative = inhibition” value does the source give for COC(=O)c1sc2[nH]c(=S)n(N)c(=O)c2c1C here?
Its value is -11.1% (inactive).

Which activity, negative = inhibition does the source give for O=C1OC2(CCCCC2)CC2=C1C1O[C@](c3ccsc3)(Cc3ccccc31)O2 here?
Its activity, negative = inhibition is -2.46% [at 15.4 µM].

Which “activity, negative = inhibition” value does the source give for CSc1nc(-c2ccco2)nn1C(=O)c1ccccc1Cl here?
Its value is 2.44% (inactive).

Which “activity, negative = inhibition” value does the source give for CCCN1Cc2cccc(C(=O)Nc3ccc(S(=O)(=O)N4CCCCCC4)cc3)c2C1=O here?
Its value is -4.72% (inactive).

For CCCN1CCn2c3c(c4cc(Br)ccc42)CCCC31 (stereo not given), which “activity, negative = inhibition” value is on record?
The value was 2.19% (inactive).

For CCn1c2ccccc2c2cc(NC(=O)Nc3ccc([N+](=O)[O-])cc3C)ccc21, which “activity, negative = inhibition” value is on record?
Its value is 1.13% (inactive).

CC(=O)c1cn(CCCCCCCCCCn2cc(C(C)=O)c(=O)[nH]c2=O)c(=O)[nH]c1=O was tested. Which “activity, negative = inhibition” value did it give?
The value was -3.31% (inactive).

Which “activity, negative = inhibition” value does the source give for Cc1ccc(C)c(CSc2nc(-c3ccco3)nc3c2c(=O)n(C)c(=O)n3C)c1 here?
Its value is 2.6% (inactive).

Which “activity, negative = inhibition” value does the source give for CC(=O)Nc1cccc2c1[n+]([O-])c(C)c(C)[n+]2[O-] here?
The value was 0.959% (inactive).

For O=S(=O)(Nc1ccc(Oc2ncccn2)c(Cl)c1)c1ccc(F)cc1, which “activity, negative = inhibition” value is on record?
Its value is -0.624% (inactive).

Which “activity, negative = inhibition” value does the source give for CSCCC(NC(=O)c1ccccc1)C(=O)N1CCN(Cc2ccc(Cl)cc2)CC1 (stereo not given) here?
The value was 0.977% (inactive).

How did the “activity, negative = inhibition” value turn out when Cc1cc(S(=O)(=O)NCC(C)C)ccc1OCC(=O)NC1CC1 was run?
Its value is -0.397% (inactive).

How did the “activity, negative = inhibition” value turn out when CCCSC1=C(C#N)C(c2ccccc2C)C(C(=O)OC)C(=O)N1 (stereo not given) was run?
Its value is 0.631% (inactive).

With CCOCc1c(C(=O)N2CCN(Cc3ccc(Br)s3)CC2)oc2ccccc12 as the compound, how does the “activity, negative = inhibition” value read?
Its value is 0.351% (inactive).

CC(=O)NS(=O)(=O)c1ccc(NC(=O)/C=C/c2ccccc2Cl)cc1 was tested. Which “activity, negative = inhibition” value did it give?
The value was -0.316% (inactive).

Which “activity, negative = inhibition” value does the source give for O=C(CN1CCCSc2ccccc21)N1CCN(S(=O)(=O)c2ccccc2)CC1 here?
Its value is -5.83% (inactive).
